The source of these data is the supplement of paper PMC4022240.

Holding throughout (experiment): peptide microarray binding signal (635 nm), min-max normalized on array (fraction of array maximum); higher = stronger binding
What all share (details): peptide region: H4 38-50

In assay [1] the target is T1, HaloTag-ATRX ADD domain (163-292).
T1 chain: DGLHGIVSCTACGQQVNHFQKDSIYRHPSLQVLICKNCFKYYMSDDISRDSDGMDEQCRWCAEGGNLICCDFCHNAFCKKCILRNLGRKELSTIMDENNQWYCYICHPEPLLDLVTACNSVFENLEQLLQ
The method, boiled down: (§1)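 Within each library, mean intensities of triplicate spots were min-max scaled to give the binding signal. The spots were histone 13-mer peptide–cellulose conjugates on nitrocellulose with a Cy3 tracer, blocked overnight at 4°C. They were then probed for 1 h at 4°C using biotin-labelled HaloTag reader fusions (10 nM to 1 μM) with streptavidin-Alexa Fluor 647 or rabbit histone antibodies (1:10,000 to 1:2,000) with anti-rabbit Alexa 647, and scanned at 635 nm for signal and 532 nm for misprints on an Axon GenePix 4000B.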

Assay [2] addresses HaloTag-ING2 PHD (mouse Ing2 200-280). The essentials:
as §1

In assay [3] the target is anti-H3K4me3 antibody ab8580. The method, boiled down: as §1
In assay [4] the target is anti-H3K9me3 antibody ab8898. The essentials: as §1
Setting [5] is: peptide modifications: H4R45me1, binder concentration: 1:2,000 dilution.
[6] abbreviates: peptide modifications: H4R45me1, binder concentration: 1:10,000 dilution.
Where [7] appears, read: peptide modifications: H4R45me2a, binder concentration: 1:2,000 dilution.
[8] abbreviates: peptide modifications: H4R45me2a, binder concentration: 1:10,000 dilution.
Where [9] appears, read: peptide modifications: H4R45me2s, binder concentration: 1:2,000 dilution.
Setting [10] is: peptide modifications: H4R45me2s, binder concentration: 1:10,000 dilution.
[11] abbreviates: peptide modifications: H4K44me2, binder concentration: 1:2,000 dilution.
Where [12] appears, read: peptide modifications: H4K44me2, binder concentration: 1:10,000 dilution.
Where [13] appears, read: peptide modifications: H4K44me1 H4R45me1, binder concentration: 1:2,000 dilution.
Setting [14] is: peptide modifications: H4K44me1 H4R45me1, binder concentration: 1:10,000 dilution.

± gives the standard deviation.

As to ARRGGVKRISGLI [H4 38-50 A R R G G V K Rme I S G L I], the “peptide microarray binding signal” value in assay [1] (peptide modifications: H4R45me1, binder concentration: 50 nM) amounted to 0.00486 ± 6.2e-05; in assay [1] (peptide modifications: H4R45me1, binder concentration: 500 nM), 0.0107 ± 0.00046; in assay [2] (peptide modifications: H4R45me1, binder concentration: 10 nM), 0.01247 ± 0.00012; in assay [2] (peptide modifications: H4R45me1, binder concentration: 100 nM) it was 0.0215 ± 0.0011; in assay [3] (setting [5]), 0.00306 ± 5.9e-05; in assay [3] (setting [6]) it was 0.00508 ± 7.3e-05. Besides, the “peptide microarray binding signal” value in assay [4] (setting [5]) was found to be 0.0021 ± 4.5e-05; in assay [4] (setting [6]) it was 0.0019 ± 3.6e-05.

In the case of ARRGGVKRISGLI [H4 38-50 A R R G G V K Rme2a I S G L I], the “peptide microarray binding signal” value in assay [1] (peptide modifications: H4R45me2a, binder concentration: 50 nM) stood at 0.00589 ± 0.00093; in assay [1] (peptide modifications: H4R45me2a, binder concentration: 500 nM), 0.0275 ± 0.023; in assay [2] (peptide modifications: H4R45me2a, binder concentration: 10 nM) it was 0.0152 ± 0.0026; in assay [2] (peptide modifications: H4R45me2a, binder concentration: 100 nM), 0.024 ± 0.0022; in assay [3] (setting [7]) it was 0.00185 ± 3.4e-05; in assay [3] (setting [8]), 0.00468 ± 0.0014. Moreover, the “peptide microarray binding signal” value was determined as 0.00134 ± 0.00014 in assay [4] (setting [7]) and 0.00144 ± 7.5e-05 in assay [4] (setting [8]).

Take ARRGGVKRISGLI [H4 38-50 A R R G G V K Rme2s I S G L I]: the “peptide microarray binding signal” value in assay [1] (peptide modifications: H4R45me2s, binder concentration: 50 nM) amounted to 0.0042 ± 0.00012; in assay [1] (peptide modifications: H4R45me2s, binder concentration: 500 nM), 0.00971 ± 0.0016; in assay [2] (peptide modifications: H4R45me2s, binder concentration: 10 nM), 0.0212 ± 0.0027; in assay [2] (peptide modifications: H4R45me2s, binder concentration: 100 nM) it was 0.0349 ± 0.0095; in assay [3] (setting [9]), 0.00542 ± 0.0019; in assay [3] (setting [10]), 0.00702 ± 0.0012. For the same molecule, the “peptide microarray binding signal” value stood at 0.00222 ± 0.0001 in assay [4] (setting [9]) and 0.00173 ± 4.4e-05 in assay [4] (setting [10]).

With ARRGGVKRISGLI [H4 38-50 A R R G G V Kme2 R I S G L I], the “peptide microarray binding signal” value in assay [1] (peptide modifications: H4K44me2, binder concentration: 50 nM) came to 0.0141 ± 0.0019; in assay [1] (peptide modifications: H4K44me2, binder concentration: 500 nM) it was 0.0244 ± 0.00095; in assay [2] (peptide modifications: H4K44me2, binder concentration: 10 nM), 0.0118 ± 0.00032; in assay [2] (peptide modifications: H4K44me2, binder concentration: 100 nM), 0.0304 ± 0.0032; in assay [3] (setting [11]), 0.00204 ± 0.00018; in assay [3] (setting [12]), 0.00359 ± 0.00012. Besides, the figures for the “peptide microarray binding signal” value in assay [4] (setting [11]) and in assay [4] (setting [12]) were 0.00169 ± 3e-05 and 0.00231 ± 5.5e-05, respectively.

Turning to ARRGGVKRISGLI [H4 38-50 A R R G G V Kme Rme I S G L I], the “peptide microarray binding signal” value is 0.0377 ± 0.00093 in assay [1] (peptide modifications: H4K44me1 H4R45me1, binder concentration: 50 nM); 0.0199 ± 0.00027 in assay [1] (peptide modifications: H4K44me1 H4R45me1, binder concentration: 500 nM); 0.0751 ± 0.0022 in assay [2] (peptide modifications: H4K44me1 H4R45me1, binder concentration: 10 nM); 0.031 ± 0.0006 in assay [2] (peptide modifications: H4K44me1 H4R45me1, binder concentration: 100 nM); 0.00727 ± 0.00021 in assay [3] (setting [13]); 0.02163 ± 0.00021 in assay [3] (setting [14]). Besides, the “peptide microarray binding signal” value in assay [4] (setting [13]) was determined as 0.0055 ± 9.8e-05; in assay [4] (setting [14]), 0.02058 ± 0.00019.
